Assay outcomes from PubChem BioAssay.
VHR inh abs – blocks human VHR1 dual specificity phosphatase; inhibition, % at 13.3 µM; 290,000 tested, 0.52% active; recombinant VHR phosphatase, pNPP absorbance; in the data active = inhibition above about 50%
SARS 3CLpro inh – SARS-CoV 3CLpro protease inhibition; P0C6X7; recombinant SARS-CoV 3CLpro, quenched FRET peptide cleavage; inhibition, % at 6 µM; 290,000 tested, 0.14% active; AID 1706; in the data active = inhibition above about 12%
Mtb FBA inh – Mtb fructose-bisphosphate aldolase inhibition; inhibition, % at 1 µM; 360,000 tested, 2.3% active; P9WQA3; purified M. tuberculosis FBA, fluorescence read-out; AID 588726; in the data active = inhibition above about 27%;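 note: 0% = vehicle and 100% = reference inhibitor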
GDH-TPI counter – inhibits GDH-TPI coupling enzymes, artifact for Mtb FBA screen; GDH-TPI coupled enzyme counterscreen, NADH absorbance; inhibition, % at 4.8 µM; 360,000 tested, 1.2% active; AID 588335;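 note: 0% = DMSO wells and 100% = wells lacking the enzyme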
CCHF vOTU inh-1 – blocks the CCHF virus ovarian tumor domain protease | CCHFV vOTU protease, Pep-AMC fluorescence | inhibition, % at 11.5 µM | 370,000 tested, 0.55% active | AID 651958; note: 0% = vehicle wells with enzyme and 100% = no enzyme wells
RecA splice inh – blocks M. tuberculosis RecA intein splicing | P9WHJ3 | cell-free RecA intein splicing, fluorescence | inhibition, % (no concentration beside the values) | 290,000 tested, 0.75% active; in the data active = inhibition above about 30%;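 note: 0% = vehicle wells and 100% = reference inhibitor control wells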
Target sequence (P9WHJ3 whole entry, looked up, canonical isoform): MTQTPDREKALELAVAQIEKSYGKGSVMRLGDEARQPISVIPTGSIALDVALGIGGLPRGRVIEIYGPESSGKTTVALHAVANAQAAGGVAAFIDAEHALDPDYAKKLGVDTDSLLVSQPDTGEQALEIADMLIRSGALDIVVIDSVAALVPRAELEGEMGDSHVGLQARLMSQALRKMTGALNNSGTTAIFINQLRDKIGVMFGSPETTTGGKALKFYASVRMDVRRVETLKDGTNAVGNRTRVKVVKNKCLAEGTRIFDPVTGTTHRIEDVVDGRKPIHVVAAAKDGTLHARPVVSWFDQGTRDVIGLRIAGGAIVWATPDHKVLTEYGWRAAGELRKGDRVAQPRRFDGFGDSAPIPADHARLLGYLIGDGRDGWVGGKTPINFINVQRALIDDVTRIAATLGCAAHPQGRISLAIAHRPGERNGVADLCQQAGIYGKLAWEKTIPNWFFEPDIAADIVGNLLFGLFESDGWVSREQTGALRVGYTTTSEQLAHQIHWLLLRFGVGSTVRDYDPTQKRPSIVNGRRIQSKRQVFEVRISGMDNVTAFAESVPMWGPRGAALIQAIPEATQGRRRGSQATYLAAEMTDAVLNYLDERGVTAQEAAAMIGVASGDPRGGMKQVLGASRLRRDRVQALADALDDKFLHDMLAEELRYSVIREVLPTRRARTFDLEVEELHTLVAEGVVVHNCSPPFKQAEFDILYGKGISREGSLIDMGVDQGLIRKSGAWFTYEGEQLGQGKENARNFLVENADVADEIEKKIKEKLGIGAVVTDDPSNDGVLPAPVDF
CCHF vOTU inh-2 – CCHFV vOTU protease inhibition, confirmation | shares compounds with CCHF vOTU inh-1 | Recombinant CCHFV vOTU, Pep-AMC fluorescence | inhibition, % at 11.5 µM | 1,900 tested, 17% active | AID 686976
An asterisk follows results filed as active; nt = not tested or not shown. Shown are actives, neighbours in structure and some others; about 4.7% of the full set was active somewhere. Cut-off read from the data, not from the text of the source, unless noted: active = inhibition above about 30%; inactive = the rest.

SMILES | VHR inh abs | SARS 3CLpro inh | Mtb FBA inh | GDH-TPI counter | CCHF vOTU inh-1 | RecA splice inh | CCHF vOTU inh-2
CN(C)c1ccc(/C=C/C(=O)c2ccc(O)cc2)cc1 | nt | nt | -19 | 16 | 35* | nt | -5
Cc1ccc2cc3c(N)[nH]nc3nc2c1 | 26 | -4 | 6 | -3 | 4 | -2 | nt
COc1ccc(/C=N/N=C2/NC(=O)C(CC(=O)O)S2)cc1OCc1ccc(Cl)cc1 (configuration not stated) | 13 | 3 | -4 | 57* | 31* | -10 | -1
CC(Sc1ccc(S(=O)(=O)N2CCOCC2)cn1)c1ccccc1Cl (configuration not stated) | nt | nt | 1 | 4 | 3 | nt | nt
Cn1c(=O)c2c(ncn2CC(=O)N/N=C/C=C\c2ccccc2[N+](=O)[O-])n(C)c1=O | 21 | -1 | nt | nt | nt | -4 | nt
O=C1C=CC(=O)N1c1ccc(Nc2ccccc2)cc1 | nt | nt | -3 | 14 | 41* | nt | -16
O=C(CCCCCN1C(=O)C2C3C=CC(C3)C2C1=O)Nc1ccc2ncccc2c1 (configuration not stated) | nt | nt | nt | nt | 69* | nt | 18
Cc1ccc(S(=O)(=O)N2CCN(C(=O)COC(=O)/C=C/c3ccc(OC(F)F)cc3)CC2)cc1 | nt | nt | 5 | 9 | -1 | nt | nt
Cc1cccc(C(O)c2ncc(-c3cccc(C(F)(F)F)c3)[nH]2)c1C (configuration not stated) | nt | nt | 2 | -6 | 44* | nt | -10
Cc1cc(C)c(OCC(=O)NCCCn2nc(C)cc2C)c(C)c1 | nt | nt | 0 | -1 | -7 | nt | nt
CN=C(Nc1cccnc1)c1cccc(C(F)(F)F)c1 | -10 | 2 | 0 | 0 | 49* | -2 | -14
Cc1c(P(=S)(c2ccccc2)c2ccccc2)[n+]2ccccc2n1C/C=C/c1ccccc1 | nt | nt | 1 | 6 | 30* | nt | -33
CCOC(=O)c1cc2c(=Cc3ccc(N(C)C)cc3)c3ccccc3n2[n+]1C | nt | nt | -1 | 21 | 97* | nt | 79*
COc1ccc(-c2cc(=O)c3cc(C)ccc3[nH]2)cc1 | 0 | -4 | 15 | 9 | -9 | 1 | nt
CC1=C(/C=C/C(C)=C/C=C/C(C)=C\C(=O)O)C(C)(C)CCC1 | nt | nt | 5 | 6 | 2 | 7 | nt
O=c1c2ccccc2c(C=NC2CCN(Cc3ccccc3)CC2)c(O)n1Cc1ccc2c(c1)OCO2 | 20 | 4 | nt | nt | 31* | 5 | -16
CCOc1ccc(S(=O)(=O)N2CCN(C(=O)CCOc3ccccc3C)CC2)cc1 | nt | nt | 1 | -2 | 0 | 3 | nt
CC[C@@]1(C(=O)OC)N[C@H](CN(C)S(=O)(=O)c2ccc(C(F)(F)F)cc2)[C@@H]2C(=O)N(C)C(=O)[C@@H]21 | nt | nt | 0 | -3 | -6 | nt | nt
CC(=O)CC[C@@H]1CC[C@]2(CCCN(S(=O)(=O)c3ccccc3)C2)O1 | nt | nt | nt | nt | 1 | nt | nt
CC(/C=C1\SC(=S)N(c2ccc(C(=O)O)cc2)C1=O)=C\c1ccccc1 | 53* | 0 | -8 | 16 | 30* | 2 | 4
O=C(CSc1ccc(Br)c2cccc(Cl)c12)Nc1ccc(S(=O)(=O)Nc2nccs2)cc1 | 15 | 2 | -1 | 9 | 36* | -2 | 13
CCc1ccc(-c2csc(NC(=O)COC(=O)CCc3nc4ccccc4s3)n2)cc1 | 7 | -3 | nt | nt | nt | -1 | nt
CC(=O)OCC(=O)C1(O)CCC2C3CC(C)C4=CC(=O)C=CC4(C)C3C(O)CC21C (configuration not stated) | nt | nt | -2 | 6 | 2 | nt | nt
COc1cccc2cc(C(=O)NCc3ccccn3)c(=O)oc12 | 22 | 2 | -1 | 4 | 4 | 8 | nt
COc1cccc(-c2cc(C(F)(F)F)nc(-n3cc(C)cn3)n2)c1 | 2 | 0 | -1 | 6 | 35* | -10 | -9
SMILES | VHR inh abs | SARS 3CLpro inh | Mtb FBA inh | GDH-TPI counter | CCHF vOTU inh-1 | RecA splice inh | CCHF vOTU inh-2
O=C(C1=C(O)C(=O)N(CCN2CCOCC2)C1c1ccccn1)c1cccs1 (configuration not stated) | 18 | 4 | -3 | 0 | 31* | 0 | -10
N#Cc1cc2ccc(N3CCOCC3)cc2cc1C#N | -15 | 5 | 13 | 0 | 73* | -2 | -58
CCCCC1Cc2[nH]c(=S)[nH]c(=O)c2C(c2ccc(Cl)cc2)O1 (configuration not stated) | nt | nt | -7 | nt | 3 | nt | nt
Cc1cc(OCC(=O)NNC(=S)NC(=O)c2ccc(Br)o2)ccc1Cl | 6 | 0 | -2 | -2 | 36* | -1 | -14
COc1ccccc1CC(=O)Nc1ccc(S(=O)(=O)N2CCN(C)CC2)cc1 | 22 | 2 | -2 | -3 | 40* | 2 | -15
O=C(Nc1cccc(Cl)c1)Nc1ccnc(-c2cccnc2)n1 | -3 | -2 | -2 | 2 | 32* | 5 | -20
Nc1nc2c(ncn2[C@@H]2O[C@H](C(=O)NCC3CCCCC3)[C@@H](O)[C@H]2O)c(=O)[nH]1 | nt | nt | nt | nt | 3 | nt | nt
O=C(Nc1ccc2c(c1)OCCO2)C1c2ccccc2OCC(=O)N1CCCN1CCOCC1 (configuration not stated) | nt | nt | nt | nt | 2 | nt | nt
CCc1cc(-c2onc(C)c2-c2cscn2)c(O)cc1OC | 26 | 1 | 1 | -1 | 31* | 2 | -7
CCOc1ccc(CCNC(=O)COC(=O)c2sccc2C)cc1OCC | nt | nt | 2 | 1 | 3 | 4 | nt
CCSc1nc(=S)cc(C)[nH]1 | 27 | 1 | 0 | -3 | 31* | 0 | -25
Cc1cc(N2C(=O)C(O)=C(C(=O)c3cc4ccccc4o3)C2c2cccc(Br)c2)no1 (configuration not stated) | 6 | 6 | 3 | 15 | 32* | -2 | 18
CC/C(=N\NC(=O)C1CCCC1)c1cccc(Br)c1 | 11 | 4 | -2 | 3 | 9 | -2 | nt
CC(=O)N1CCN(c2ccc(N3CCN(C(C)=O)[C@@H](C)C3)c(C)c2)[C@@H](C)C1 | nt | nt | nt | nt | -7 | nt | nt
COc1ccccc1C(=O)NC(=S)Nc1ccccc1N1CCCC1 | -2 | -1 | 3 | -4 | 41* | nt | 11
CCC1=NN2C(=N)/C(=C\c3cccn3-c3ccc(C)cc3C)C(=O)N=C2S1 | 21 | 12 | -3 | 26 | 4 | 15 | nt
COc1cccc(C=C2SC(=S)N(Cc3ccco3)C2=O)c1OC | nt | nt | nt | nt | -3 | nt | nt
CC(O)(c1ccc(F)c(F)c1)c1nc(-c2cccc3cccnc23)cs1 (configuration not stated) | nt | nt | 3 | 4 | 8 | nt | nt
Cc1ccccc1NC(=O)CCC(=O)N/N=C/c1ccncc1 | nt | nt | 0 | -3 | 7 | -1 | nt
Cc1ccc(NC(=O)COc2ccccc2C(N)=O)cc1S(=O)(=O)N1CCCCCC1 | nt | nt | 1 | -3 | 13 | nt | nt
CC(=O)NC(c1cccc(F)c1)c1nc(-c2cc(F)cc(Cl)c2)cs1 (configuration not stated) | nt | nt | -1 | -11 | 36* | nt | -1
